# Screening results from PubChem.
# ATG4B inh = ATG4B protease inhibitors, primary screen, biochemical, fluorescence, uHTS | ATG4B cleavage of LC3-PLA2, NBD-HPC fluorescence, 1 h | Cysteine protease ATG4B (Homo sapiens), Q9Y4P1 | AID 504462, 2011 | actives 0.51% (n = 340,000) | inhibition, % at 8.33 µM; in the data active = inhibition above about 40%
# PfHsp90 yeast 2 = growth inhibition of PfHsp90-expressing yeast, primary screen, antimalarial PfHsp90 inhibitor project, S. cerevisiae, BacTiter-Glo luminescence, single point, set 2. BacTiter-Glo ATP, 48 h; yeast lacking PDR1 and PDR3 efflux regulators. inhibition, % at 9.4 µM. actives 0.32% (n = 310,000). AID 504621, 2011;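 active = every replicate shows inhibition above about 80%, whatever the replicate mean, limit read from the data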;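 also: 0% = DMSO neutral controls and 100% = 20 µM radicicol positive controls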
# tim23-1 inh = growth inhibitors of tim23-1 mutant yeast, primary screen, luminescence, uHTS; AID 463212, 2010; inhibition, % at 20 µM; S. cerevisiae tim23-1 growth, BacTiter-Glo luminescence, 24 h; actives 1.3% (n = 330,000);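 active = growth inhibition of the mutant yeast at or above 50%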;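 also: temperature-sensitive mutant grown at 25 °C; plate controls were DMSO-treated mutant yeast for no effect and medium wells lacking yeast for full effect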
# TIM10 inh = growth inhibitors of isogenic TIM10 control yeast, primary screen, counter-screen for tim10-1 yeast inhibitor project, luminescence, uHTS; actives 1.4% (n = 330,000); S. cerevisiae TIM10 strain growth, BacTiter-Glo luminescence, 24 h; inhibition, % at 10 µM; AID 463195, 2010;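 active = inhibition of 40% or more at the single tested concentration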;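 also: wild-type TIM10 isogenic control strain grown at permissive 25 °C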
# tim10-1 inh = growth inhibitors of tim10-1 mutant yeast, primary screen, luminescence, uHTS; S. cerevisiae tim10-1 ts strain growth, BacTiter-Glo, 24 h; inhibition, % at 20 µM; actives 2.2% (n = 330,000); AID 463190, 2010;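 active = inhibition of at least 40%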;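 also: mutant grown at 25 °C; 0% = DMSO wells with yeast and 100% = wells holding no yeast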
# SKKanGAS inh = S. pyogenes SKKanGAS growth inhibitors in kanamycin, primary screen, streptokinase expression inhibitor project, SKKanGAS strain, BacTiter-Glo luminescence; 6 h; inhibition, % at 7.5 µM; actives 1.3% (n = 300,000);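 active = mean replicate score, as percent of positive control median, at least 50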;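 also: strain carries kanamycin resistance gene driven by streptokinase promoter and grows in 40 µg/ml kanamycin; loss of luminescence reflects streptokinase promoter inhibition or plain growth inhibition; 0% = median of DMSO wells and 100% = positive control at its reference dose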
# PLA2 ctr = PLA2 enzyme inhibition, counter-screen for ATG4B inhibitor project, biochemical, single concentration, uHTS hits; shares compounds with ATG4B inh; purified PLA2, NBD-C6-HPC fluorescence, 45 min; inhibition, % at 8.33 µM; actives 66% (n = 1,600); in the data active = inhibition above about 50%
# Target sequence (P04054 whole entry, looked up): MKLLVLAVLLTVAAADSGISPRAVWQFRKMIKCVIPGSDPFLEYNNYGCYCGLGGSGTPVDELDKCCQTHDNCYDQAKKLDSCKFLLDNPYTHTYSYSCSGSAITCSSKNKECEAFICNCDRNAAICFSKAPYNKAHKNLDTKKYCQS
# The depositor's hits bear a star; nt = not tested or not shown. Sampled rows, rich in hits. Any-hit rate of the full collection: about 4.7%.
SMILES,ATG4B inh,PfHsp90 yeast 2,tim23-1 inh,TIM10 inh,tim10-1 inh,SKKanGAS inh,PLA2 ctr
O=C(C1CCCCN1S(=O)(=O)c1ccc(F)cc1)N1CCN(c2ccccc2F)CC1 (stereo unspecified),-7,0,14,-19,0,-4,nt
COC(=O)c1ccc(CSc2nnc(-c3c[nH]c4ccccc34)n2-c2ccccc2)cc1,46*,-8,26,38,23,17,67*
COc1ccc(N(CC(=O)Nc2cccc(N(C)S(C)(=O)=O)c2)S(=O)(=O)c2ccc(F)cc2)cc1,0,-10,23,-12,0,-6,nt
CC(=NC1CCCC1)c1c(C)[nH]n(-c2nc3ccccc3s2)c1=O,-6,9,9,2,19,7,nt
C/C(=N/Nc1ccc([N+](=O)[O-])cc1)c1c[nH]c2ccccc12,46*,13,35,-5,-2,19,50
CCCc1cc(C(=O)N(C2CCCCC2)C2CCCCC2)no1,60*,-3,30,9,28,7,72*
COc1ccc(NC(=O)NC[C@@H]2CC[C@@H](Cc3ccc(-c4ccccc4)cc3)O2)cc1,40*,5,13,-13,10,nt,74*
NC(=O)CSc1nnc(COc2ccccc2)n1CCc1ccccc1,54*,8,-4,-8,18,1,46
Cc1nc2ccccc2c(=O)n1NC(=O)c1ccco1,0,5,10,0,0,nt,nt
CCn1c(N)c(C(=O)NCc2ccc3c(c2)OCO3)sc1=S,0,-6,13,-11,10,15,nt
O=C(NN1C(=O)/C(=C/c2ccc(O)cc2)SC1=S)c1cccc(O)c1,4,-5,6,5,6,5,nt
O=C1CSCC(=O)N1Cc1ccc(Cl)c(Cl)c1,10,-7,15,-45,-26,0,nt
NC(=O)Cc1ccc(C(=O)c2ccc(Cl)cc2)s1,57*,3,13,-3,19,-5,51*
Cc1cc(S(=O)(=O)N2CCN(c3ccccc3C)CC2)ccc1F,45*,-12,28,16,26,1,52*
Fc1ccc(CNc2nc(-c3ccco3)cc(C(F)(F)F)n2)cc1,41*,-5,13,2,9,14,52*
CCOc1ccc2oc(C(=O)NC3CC(C)(C)NC(C)(C)C3)c(C)c2c1,-1,26,7,-5,-5,8,nt
Cc1ccccc1CNC(=O)c1ccc(CSCc2ccccc2)cc1,49*,14,21,26,16,9,68*
O=c1c2ccccc2nc(/C=C/c2c[nH]c3ccccc23)n1-c1ccc([N+](=O)[O-])cc1,57*,4,8,-3,11,36,26
Cc1ccc(OC(C)C(=O)O)cc1C (stereo unspecified),-3,-11,12,-3,9,8,nt
O=C(Nc1cccc(Cl)c1N1CCCC1)c1ccc(Br)o1,56*,-16,12,-43,14,70*,56*
COc1ccc(Br)cc1/C=C(\C(=O)O)c1ccc(S(=O)(=O)N2CCCCC2)s1,84*,-5,22,33,12,nt,87*
Cc1cc(C)c(S(=O)(=O)N(CC(=O)N2CCOCC2)C2CCCCC2)c(C)c1,-12,-53,35,35,29,-4,nt
CN1CCS/C1=C/C=C1/SC(=S)N(Cc2ccccc2)C1=O,82*,38,nt,nt,nt,-4,80*
Cc1ccc(S(=O)(=O)NCC(=O)N(c2ccccc2)C(C(=O)NCc2ccccc2)c2ccco2)cc1 (stereo unspecified),-1,-5,12,10,21,10,nt
Cc1cc(C)n(-c2nc(NCCCN(C)C)c3c4c(sc3n2)COC(C)(C)C4)n1,-2,nt,-3,3,7,6,nt
O=C(NOCc1ccccc1)c1ccc([N+](=O)[O-])cc1,-6,-1,6,1,0,nt,nt
